This passage reports activity change results from PubChem BioAssay AID720551 (National Center for Advancing Translational Sciences (NCATS), 2013).

Each structure is given as a SMILES string. Out of some 340,000 compounds screened, about 1,300 (0.38%) were called active. Only a selection was taken, and actives are over-represented in it overall. Values without a mark were called inactive.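 The calls were made as follows: active = maximum activity change below -70%; inconclusive = maximum activity change between -70% and -50%; inactive = maximum activity change above -50%.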
% is scaled to controls: 0 for no effect and ±100 for the full control effect.

The target of the assay is Voltage-gated inwardly rectifying potassium channel KCNH2 (Homo sapiens) (UniProt Q12809). The assay can be described thus: qHTS for Inhibitors of KCHN2 3.1: Wildtype qHTS. Particulars: U2OS, BacMam KCNH2, thallium flux FluxOr; at 1.84 µM; hits give low values. An excerpt: Many antipsychotic drugs that inhibit the neurotransmitter dopamine also bind to hERG1 channel which might help explain their antipsychotic activity but also produces cardiac side effects. The discovery of the novel KCNH2 3.1 isoform offers a potential new target for the development of antipsychotic drugs without cardiac side effects. This proposal will use a high throughput thallium flux assay developed for KCNH2 to screen compounds that modulate the activity of KCNH2 3.1. The wild type KCNH2 channel will also be screened in parallel to help define the selective modulators of this KCNH2 3.1 potassium channel. The resulting compounds will be validated in electrophysiology experiments. The availability of animal models will allow future testing in vivo for effects on memory and other aspects of animal physiology linked with psychosis. NIH Chemical Genomics Center [NCGC] NIH Molecular Libraries Probe Centers Network [MLPCN] MLPCN Grant: MH096539 Assay Submitter (PI): James Barrow, Johns Hopkins University, Lieber Institute for Brain Development
Sequence of Voltage-gated inwardly rectifying potassium channel KCNH2 (Homo sapiens) (Q12809 whole entry, looked up, canonical isoform): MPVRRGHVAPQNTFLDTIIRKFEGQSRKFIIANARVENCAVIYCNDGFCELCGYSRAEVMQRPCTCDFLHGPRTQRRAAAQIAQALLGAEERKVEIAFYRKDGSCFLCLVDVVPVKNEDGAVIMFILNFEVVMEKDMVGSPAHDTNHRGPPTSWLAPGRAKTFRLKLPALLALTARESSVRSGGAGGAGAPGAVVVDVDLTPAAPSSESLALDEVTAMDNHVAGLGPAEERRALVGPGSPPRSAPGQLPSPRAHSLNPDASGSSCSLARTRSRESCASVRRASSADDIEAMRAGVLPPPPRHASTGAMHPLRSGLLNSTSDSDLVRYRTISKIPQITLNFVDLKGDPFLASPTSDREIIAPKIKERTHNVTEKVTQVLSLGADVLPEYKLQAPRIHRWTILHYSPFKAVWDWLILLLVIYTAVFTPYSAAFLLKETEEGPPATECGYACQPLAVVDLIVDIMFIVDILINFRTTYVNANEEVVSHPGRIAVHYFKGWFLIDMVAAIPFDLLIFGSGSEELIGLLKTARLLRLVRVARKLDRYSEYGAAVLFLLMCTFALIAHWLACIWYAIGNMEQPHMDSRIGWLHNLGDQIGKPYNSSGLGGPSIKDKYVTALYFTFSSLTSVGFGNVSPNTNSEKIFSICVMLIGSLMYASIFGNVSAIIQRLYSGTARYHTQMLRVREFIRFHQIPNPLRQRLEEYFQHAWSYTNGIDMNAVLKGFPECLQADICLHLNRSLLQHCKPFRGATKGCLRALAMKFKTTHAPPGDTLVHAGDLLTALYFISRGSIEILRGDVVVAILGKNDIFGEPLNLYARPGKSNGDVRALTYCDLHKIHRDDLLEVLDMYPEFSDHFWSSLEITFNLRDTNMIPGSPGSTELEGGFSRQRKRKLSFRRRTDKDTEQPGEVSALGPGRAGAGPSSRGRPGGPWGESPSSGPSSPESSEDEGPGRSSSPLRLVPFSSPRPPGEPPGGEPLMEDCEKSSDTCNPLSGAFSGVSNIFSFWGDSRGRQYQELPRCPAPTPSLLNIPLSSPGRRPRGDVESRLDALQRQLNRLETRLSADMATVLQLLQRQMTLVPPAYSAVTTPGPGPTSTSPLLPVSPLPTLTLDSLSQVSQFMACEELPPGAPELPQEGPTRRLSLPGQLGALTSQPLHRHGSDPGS
U2OS cells were resuspended in cell media containing 10% fetal calf serum (FCS) at a concentration of 2 million cells / mL. The solution was treated with the Wild-type virus at 2.03 x 10^8 / mL and allowed to incubate at room temperature in the dark. After 4 hours of incubation, DMEM + 10% fetal bovine serum (FBS) was added to the cell solution. Three microliter was then dispensed into a 1536 tissue culture treated black assay plates which were incubated overnight at 37 C. Two microliter of loading buffer (HBSS + HEPES + Red40 dye quencher + FluxOr dye) was added and the assay plates were incubated for 45 min at room temperature in the dark. […] A stimulation buffer was added to the plate and the second kinetic read (2 min) was obtained. The rate constant was calculated from the kinetic reads and normalized to the positive and negative DMSO controls.
Background: In qHTS, concentration-response curves come from the screen itself.
For the compound `CCOC(=O)C1(CCc2ccccc2)CCN(Cc2ccco2)CC1`, the activity change was -42.5%.
As to `CC(Cc1ccccc1)NCCC(c1ccccc1)c1ccccc1` (stereo not given), the activity change was -106% (active).
Next, `CC(=NCC1CCCO1)c1c(O)n(-c2ccccc2)c(=O)[nH]c1=O` (stereo not given): -12.8%; `NCC(O)c1ccc(O)cc1` (stereo not given): 2.77%.
As to `CC1(C)Cc2c(C#N)c(N3CCNCC3)nc(-c3ccco3)c2CS1`, the activity change is -1.97%.
As for `NCCc1ccc(S(=O)(=O)F)cc1`, the activity change was -7.95%.
Next, `CNC(=O)O/N=C(\N)Cc1csc2ccc(Cl)cc12`: -2.66%; `CCOC(=O)C1(Cc2ccc(Cl)cc2)CCN(C(C)CCn2cccn2)CC1` (stereo not given): -90.9% (active).
The result for `O=C1NC(=O)C(CCOc2ccccc2)(CCc2ccccc2)C(=O)N1` reads -6.81%; that for `O=Cc1cn(Cc2ccc(F)cc2Cl)c2ccccc12`, 0.945%.
